Activity calls are given as the source filed them. Cut-off read from the data, not from the text of the source, unless noted: active = inhibition above about 44%; inactive = the rest.

Here are results for 40 compounds from PubChem BioAssay.

Sequence of Nuclear receptor subfamily 5 group A member 2 (Homo sapiens) (O00482 whole entry, looked up): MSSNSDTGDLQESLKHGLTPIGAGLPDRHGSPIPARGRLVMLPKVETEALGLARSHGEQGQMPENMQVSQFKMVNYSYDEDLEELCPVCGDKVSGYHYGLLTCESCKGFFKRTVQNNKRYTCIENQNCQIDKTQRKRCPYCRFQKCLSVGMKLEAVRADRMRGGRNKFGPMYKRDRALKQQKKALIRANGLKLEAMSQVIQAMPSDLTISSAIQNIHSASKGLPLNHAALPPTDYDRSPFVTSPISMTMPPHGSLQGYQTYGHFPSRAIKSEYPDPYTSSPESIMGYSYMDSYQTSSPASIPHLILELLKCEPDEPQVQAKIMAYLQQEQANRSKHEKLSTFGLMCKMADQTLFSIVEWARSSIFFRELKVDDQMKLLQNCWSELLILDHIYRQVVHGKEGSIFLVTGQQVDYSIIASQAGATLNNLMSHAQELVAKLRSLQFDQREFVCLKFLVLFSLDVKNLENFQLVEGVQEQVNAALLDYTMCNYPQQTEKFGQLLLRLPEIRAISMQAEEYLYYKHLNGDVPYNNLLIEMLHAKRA

One assay has as its target Nuclear receptor subfamily 5 group A member 2 (Homo sapiens) (UniProt O00482). The assay can be described thus: NR5A2 activity suppression in reporter cells – cell-based, luminescence, confirmation (AID 651613; in the data active = inhibition above about 42%;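 note: HEK293T cells co-transfected with LRH-1 and StAR promoter luciferase reporter; 0% = vehicle wells and 100% = parental cells lacking receptor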). The settings on record: cell-based LRH-1 luciferase reporter, inverse agonism; at 3.6 µM; active compounds read high.
As to `COc1ccc(S(=O)(=O)Nc2cc3c4c(oc3c3ccccc23)CCCC4=O)cc1`, the inhibition is 69.6% (active).
Consider `Cc1c(Cl)cccc1NC(=O)CNc1ccccc1F`, for which the inhibition was 58.7% (active).
Same read-out and setting: to `OC[C@@H]1CN(Cc2ccc(-c3ccccc3)cc2)C[C@H](n2cnc3c(NC4CCC4)ncnc32)O1` belongs 53.4% (active).
Same read-out and setting: to `CC1(C)Cc2ccccc2-c2nnnn21` belongs 14.1% (inactive); to `CCn1c(=S)sc2c(=O)n(CC(=O)Nc3ccc(OC)c(Cl)c3)c(C)nc21`, 33.4% (inactive); to `CC(C)Oc1cccc(-c2cc(C(=O)NN3CCOCC3)c3ccccc3n2)c1`, 40.7% (inactive).
Still for that read-out and setting: to `O=C(Nc1cccc(S(=O)(=O)N2CCCCC2)c1)c1ccc([N+](=O)[O-])o1` belongs 67.3% (active); to `CCc1cc(=O)oc2c(C)c(OCC(=O)NC3CC(C)(C)NC(C)(C)C3)ccc12`, 56.7% (active); to `O=C(C1=C[C@@H](C2CCCCC2)C[C@@H](OCc2ccc(CO)cc2)O1)N1CCN(Cc2ccc3c(c2)OCO3)CC1`, 46.2% (active).
As to `c1ccc(Oc2nc(-c3cccnc3)nc3ccccc23)cc1`, the inhibition is 57.3% (active).
On the same count and under the same terms, for `CCC1(C)OC(=O)N2CCc3c(C)[nH]c4c(C)ccc(c34)C21C` (stereo not given) the value was 41.6% (active); for `CC(=O)Nc1cc(-c2ccccc2N(C)C)cn2c(-c3ccc(S(C)(=O)=O)cc3)cnc12`, 49.8% (active).
On the same count and under the same terms, for `C=CCNc1sc(C(=O)c2ccccc2)c(N)c1C#N` the value was 43.6% (active); for `CCCc1cc(=O)n2nc(N3CCC(C(=O)N4CCN(c5ccc(OC)cc5)CC4)CC3)sc2n1`, 56.5% (active).
On the same count and under the same terms, for `O=C(Nc1ccc(N2CCN(C(=O)c3ccccc3)CC2)cc1)c1ccc([N+](=O)[O-])o1` the value was 64.8% (active).
`C/C(=N\N1CCN(c2ccc(Cl)cc2)CC1)c1cccc([N+](=O)[O-])c1`: the inhibition was 15.8% (inactive).
On the same count and under the same terms, for `COC(=O)CC1(C(=O)OC)Oc2ccc(Br)cc2C(=O)N1c1cc(Cl)c(Cl)cc1Cl` (stereo not given) the value was 58.5% (active); for `COc1cc2c(cc1OC)CN(C(=O)CN1CCN(S(=O)(=O)c3ccc(C)c(C)c3)CC1)CC2`, 49.3% (active); for `CCOC(=O)c1c(C)[nH]c(C(=O)COC(=O)/C=C/c2ccc3c(c2)OCO3)c1C`, 36.5% (inactive).
Consider `CCOc1cc(/C=N/Nc2nnc(C)n2N)ccc1O`, for which the inhibition was 18.2% (inactive).
Still for that read-out and setting: to `Cc1ccc(Cn2nc(C)c(NC(=O)c3noc4c3CCCCC4)c2C)cc1` belongs 53.6% (active); to `CCCc1cc(=O)oc2cc(C)cc(OCC(=O)NC3CC3)c12`, 59.5% (active).
On the same count and under the same terms, for `CC(=O)N1CCc2c(sc(NC(=O)Cc3ccccc3)c2C#N)C1` the value was 64% (active); for `Cc1cc(C(=O)CSc2nnnn2C)c(C)n1CCc1ccc(F)cc1`, 49.4% (active).
Still for that read-out and setting: to `S=C(Nc1ccc(Br)cc1)Nc1ccc2c(c1)OCCO2` belongs -51.1% (inactive); to `CCC(=O)N1CCN(c2ccc(NC(=O)c3ccc([N+](=O)[O-])o3)cc2)CC1`, 78% (active).
As for `CC1(C(=O)NCc2ccc(Cl)cc2)CCN1C(=O)Cc1ccc(Cl)cc1Cl` (stereo not given), the inhibition was 44.1% (active).
On the same count and under the same terms, to `C=CCNc1nc2c(c(=O)n(C)c(=O)n2C)n1CCCCCC` belongs 73% (active).
As for `Cc1ccc(S(=O)(=O)NCc2ccncc2)c(C)c1C`, the inhibition is 56.9% (active).
With `O=C(COc1ccc2c(-c3ccccc3)cc(=O)oc2c1)NCCCn1ccnc1`, the inhibition is 36.4% (inactive).
On the same count and under the same terms, for `O=C(Nc1ccc(Cc2ccncc2)cc1)c1ccc([N+](=O)[O-])o1` the value was 55.5% (active).
The same measure, in the same setting: to `COc1ccc(NC(=O)CN2C(=O)NC3(CCCC3)C2=O)cc1Cl` belongs 54.6% (active).
The same measure, in the same setting: to `Nc1nc2ccccc2n1/N=C/c1ccc([N+](=O)[O-])s1` belongs 61.2% (active); to `Cc1nnc(SCC(=O)Nc2sc3c(c2C(N)=O)CCCC3)[nH]c1=O`, 46.6% (active).
For `COc1cc(OC)cc(-c2oc3cccnc3c2C#CCCO)c1`, the inhibition is 60.8% (active).
`CC(=O)N1CCc2c(sc(NC(=O)Cc3ccc(F)cc3)c2C#N)C1`: the inhibition was 65.3% (active).
The same measure, in the same setting: for `O=C(CCl)Nc1ccc2c(c1)OCO2` the value was 60.3% (active); for `CCOc1ccccc1C(=O)Nc1cc2c(cc1N1CCCC1)n(CC)c(=O)n2CC`, 48.8% (active).
Still for that read-out and setting: for `COc1cc(/C=N/NC(N)=S)ccc1OCC(=O)Nc1ccc(C)cc1` the value was 48.1% (active).
Still for that read-out and setting: for `Cc1nn(CC(=O)Nc2ccc(N3CCOCC3)cc2)c(C)c1Cl` the value was 44.3% (active).

The target of another assay is Steroidogenic factor 1 (Homo sapiens) (UniProt Q13285). Kind of assay: inverse agonism at SF1 nuclear receptor – cell-based, luminescence, high throughput, counter-screen for LRH-1 inverse agonist project (AID 651614).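 Note: cells cotransfected with StAR promoter reporter and SF1 expression vector; 0% = vehicle on cells with receptor and 100% = vehicle on cells lacking receptor.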 Particulars: cell-based SF1 luciferase reporter, at 3.6 µM, active compounds read high.
Sequence of Steroidogenic factor 1 (Homo sapiens) (Q13285 whole entry, looked up): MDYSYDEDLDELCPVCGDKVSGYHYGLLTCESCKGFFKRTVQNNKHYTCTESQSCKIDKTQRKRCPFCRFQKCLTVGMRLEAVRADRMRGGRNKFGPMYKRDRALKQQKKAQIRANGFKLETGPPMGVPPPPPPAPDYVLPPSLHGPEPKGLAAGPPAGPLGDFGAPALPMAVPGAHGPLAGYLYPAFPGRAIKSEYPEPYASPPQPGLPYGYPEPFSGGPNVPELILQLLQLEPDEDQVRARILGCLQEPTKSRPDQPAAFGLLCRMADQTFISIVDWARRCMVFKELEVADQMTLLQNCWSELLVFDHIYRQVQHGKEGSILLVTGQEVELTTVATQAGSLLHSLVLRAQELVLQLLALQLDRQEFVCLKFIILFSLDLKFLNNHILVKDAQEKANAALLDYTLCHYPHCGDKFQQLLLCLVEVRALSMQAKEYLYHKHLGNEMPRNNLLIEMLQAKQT
`COc1ccc(S(=O)(=O)Nc2cc3c4c(oc3c3ccccc23)CCCC4=O)cc1`: the inhibition is 65.9% (active).
On the same count and under the same terms, for `Cc1c(Cl)cccc1NC(=O)CNc1ccccc1F` the value was 40.6% (inactive).
In the case of `OC[C@@H]1CN(Cc2ccc(-c3ccccc3)cc2)C[C@H](n2cnc3c(NC4CCC4)ncnc32)O1`, the inhibition was 60.2% (active).
The same measure, in the same setting: for `CC1(C)Cc2ccccc2-c2nnnn21` the value was 2.39% (inactive); for `CCn1c(=S)sc2c(=O)n(CC(=O)Nc3ccc(OC)c(Cl)c3)c(C)nc21`, 24.9% (inactive); for `CC(C)Oc1cccc(-c2cc(C(=O)NN3CCOCC3)c3ccccc3n2)c1`, 40.4% (inactive).
On the same count and under the same terms, for `O=C(Nc1cccc(S(=O)(=O)N2CCCCC2)c1)c1ccc([N+](=O)[O-])o1` the value was 69.2% (active); for `CCc1cc(=O)oc2c(C)c(OCC(=O)NC3CC(C)(C)NC(C)(C)C3)ccc12`, 56.1% (active).
The same measure, in the same setting: for `O=C(C1=C[C@@H](C2CCCCC2)C[C@@H](OCc2ccc(CO)cc2)O1)N1CCN(Cc2ccc3c(c2)OCO3)CC1` the value was 40.6% (inactive).
As to `c1ccc(Oc2nc(-c3cccnc3)nc3ccccc23)cc1`, the inhibition is 53.3% (active).
Regarding `CCC1(C)OC(=O)N2CCc3c(C)[nH]c4c(C)ccc(c34)C21C` (stereo not given), the inhibition was 44.9% (active).
Still for that read-out and setting: for `CC(=O)Nc1cc(-c2ccccc2N(C)C)cn2c(-c3ccc(S(C)(=O)=O)cc3)cnc12` the value was 36.5% (inactive); for `C=CCNc1sc(C(=O)c2ccccc2)c(N)c1C#N`, 47.7% (active).
Still for that read-out and setting: to `CCCc1cc(=O)n2nc(N3CCC(C(=O)N4CCN(c5ccc(OC)cc5)CC4)CC3)sc2n1` belongs 55.1% (active); to `O=C(Nc1ccc(N2CCN(C(=O)c3ccccc3)CC2)cc1)c1ccc([N+](=O)[O-])o1`, 66.6% (active); to `C/C(=N\N1CCN(c2ccc(Cl)cc2)CC1)c1cccc([N+](=O)[O-])c1`, 21.2% (inactive).
Same read-out and setting: to `COC(=O)CC1(C(=O)OC)Oc2ccc(Br)cc2C(=O)N1c1cc(Cl)c(Cl)cc1Cl` (stereo not given) belongs 48.2% (active); to `COc1cc2c(cc1OC)CN(C(=O)CN1CCN(S(=O)(=O)c3ccc(C)c(C)c3)CC1)CC2`, 45% (active).
In the case of `CCOC(=O)c1c(C)[nH]c(C(=O)COC(=O)/C=C/c2ccc3c(c2)OCO3)c1C`, the inhibition was 43.6% (active).
`CCOc1cc(/C=N/Nc2nnc(C)n2N)ccc1O`: the inhibition was 22.2% (inactive).
The same measure, in the same setting: for `Cc1ccc(Cn2nc(C)c(NC(=O)c3noc4c3CCCCC4)c2C)cc1` the value was 50.7% (active); for `CCCc1cc(=O)oc2cc(C)cc(OCC(=O)NC3CC3)c12`, 62.1% (active); for `CC(=O)N1CCc2c(sc(NC(=O)Cc3ccccc3)c2C#N)C1`, 57.4% (active).
Still for that read-out and setting: for `Cc1cc(C(=O)CSc2nnnn2C)c(C)n1CCc1ccc(F)cc1` the value was 48% (active); for `S=C(Nc1ccc(Br)cc1)Nc1ccc2c(c1)OCCO2`, -27.8% (inactive).
On to `CCC(=O)N1CCN(c2ccc(NC(=O)c3ccc([N+](=O)[O-])o3)cc2)CC1`, for which the inhibition was 68.4% (active).
Still for that read-out and setting: for `CC1(C(=O)NCc2ccc(Cl)cc2)CCN1C(=O)Cc1ccc(Cl)cc1Cl` (stereo not given) the value was 46.5% (active); for `C=CCNc1nc2c(c(=O)n(C)c(=O)n2C)n1CCCCCC`, 54.9% (active).
Still for that read-out and setting: to `Cc1ccc(S(=O)(=O)NCc2ccncc2)c(C)c1C` belongs 59.5% (active); to `O=C(COc1ccc2c(-c3ccccc3)cc(=O)oc2c1)NCCCn1ccnc1`, 39% (inactive); to `O=C(Nc1ccc(Cc2ccncc2)cc1)c1ccc([N+](=O)[O-])o1`, 63.6% (active).
As for `COc1ccc(NC(=O)CN2C(=O)NC3(CCCC3)C2=O)cc1Cl`, the inhibition is 60.6% (active).
On the same count and under the same terms, for `Nc1nc2ccccc2n1/N=C/c1ccc([N+](=O)[O-])s1` the value was 65.1% (active); for `Cc1nnc(SCC(=O)Nc2sc3c(c2C(N)=O)CCCC3)[nH]c1=O`, 29.9% (inactive).
As to `COc1cc(OC)cc(-c2oc3cccnc3c2C#CCCO)c1`, the inhibition was 54.2% (active).
Still for that read-out and setting: to `CC(=O)N1CCc2c(sc(NC(=O)Cc3ccc(F)cc3)c2C#N)C1` belongs 57.6% (active).
On the same count and under the same terms, for `O=C(CCl)Nc1ccc2c(c1)OCO2` the value was 62.4% (active); for `CCOc1ccccc1C(=O)Nc1cc2c(cc1N1CCCC1)n(CC)c(=O)n2CC`, 53.5% (active); for `COc1cc(/C=N/NC(N)=S)ccc1OCC(=O)Nc1ccc(C)cc1`, 60% (active).
Still for that read-out and setting: for `Cc1nn(CC(=O)Nc2ccc(N3CCOCC3)cc2)c(C)c1Cl` the value was 29.8% (inactive).
